D1 potentiator: Potentiators of Human D1 Dopamine Receptor: qHTS; potentiation, % at 10 µM; 360,000 compounds, 0.036% hits; D(1A) dopamine receptor (Homo sapiens), P21728; HEK293 TREx D1 cells, calcium flux, dopamine EC20 potentiation; in the data active = potentiation above about 30%
Target sequence (P21728 whole entry, looked up): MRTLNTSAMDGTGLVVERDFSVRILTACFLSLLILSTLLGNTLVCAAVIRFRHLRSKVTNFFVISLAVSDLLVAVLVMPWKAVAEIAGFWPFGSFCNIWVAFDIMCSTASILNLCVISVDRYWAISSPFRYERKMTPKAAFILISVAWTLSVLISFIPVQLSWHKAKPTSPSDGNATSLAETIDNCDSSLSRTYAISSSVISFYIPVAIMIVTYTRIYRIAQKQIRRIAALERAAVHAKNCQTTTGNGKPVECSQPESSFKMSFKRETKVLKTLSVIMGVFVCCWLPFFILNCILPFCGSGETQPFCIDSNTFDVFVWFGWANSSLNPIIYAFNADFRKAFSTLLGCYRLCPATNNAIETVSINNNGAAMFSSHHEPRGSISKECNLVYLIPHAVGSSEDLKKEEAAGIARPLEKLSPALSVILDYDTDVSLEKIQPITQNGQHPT
TRHR PAM: qHTS for Small Molecule Agonists and Allosteric Enhancers of Human TRH Receptor: Primary Screen for Enhancers | Thyrotropin-releasing hormone receptor (Homo sapiens), P34981 | TRHR cells, fluo-8 calcium fluorescence, EC20 TRH enhancement | 360,000 compounds, 0.66% hits | enhancement, % at 2 µM; in the data active = enhancement above about 30%
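TRHR-expressing cells loaded with fluo-8 calcium dye were read kinetically (ex 480/em 530) during compound addition, then stimulated with an EC20 of TRH (10 nM final). Enhancement of the Gq-mediated intracellular calcium response was scored.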
D1 antag: Antagonist of Human D 1 Dopamine Receptor: qHTS; HEK293 TREx D1 cells, calcium flux, dopamine EC80; hits give low values; activity change, negative = inhibition, % at 10 µM; 360,000 compounds, 3.2% hits; D(1A) dopamine receptor (Homo sapiens), P21728; in the data active = activity change below about -30%
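Antagonism measured as reduced calcium response to an EC80 dopamine addition following 180 s compound pre-read; cells were inducible HEK293 Trex D1 plated overnight at 30 C, read kinetically at 1 cycle/sec.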
TRHR ag: qHTS for Small Molecule Agonists and Allosteric Enhancers of Human TRH Receptor: Primary Screen for Agonists; Thyrotropin-releasing hormone receptor (Homo sapiens), P34981; activation, % at 2 µM; 360,000 compounds, 0.18% hits; TRHR cells, calcium flux fluo-8, FDSS agonist mode
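Steps: seed TRHR cells overnight; add fluo-8 no-wash Ca dye, RT 30 min–1.5 h; record 10 s baseline; pin-transfer compounds; monitor fluorescence 1 cycle/s for the agonist window. Calcium increases flag candidate agonists.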
D1 ag: Allosteric Agonists of the Human D1 Dopamine Receptor: qHTS; D(1A) dopamine receptor (Homo sapiens), P21728; activation, % at 2 µM; 360,000 compounds, 1% hits; HEK293 T-REx D1 cells, calcium flux, agonist mode
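Agonism was scored from calcium flux recorded over 180 s (1 read/s) after pintool compound addition, following a 10-cycle baseline. Cells were inducible force-coupled HEK293 TREx D1, plated overnight at 30 C and loaded with no-wash calcium dye.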
Large screens that a line does not name were inactive. Hits are enriched below; roughly 4.7% of the tested compounds scored in any of these assays. Rule as the data show it, unless noted: active = activation above about 30%; inactive = the rest.

CC1CCN(C(=O)Cn2c(=O)n(CCCC(=O)NCc3ccco3)c(=O)c3sccc32)CC1	none
Cc1[nH]n(-c2ccccc2)c(=O)c1N=Nc1ccc2c(c1)OCO2	D1 antag -35
N#Cc1cc(-c2ccccc2)oc1NC(=O)c1ccco1	none
CCOC(=O)/C(C#N)=C/c1cn(CCOc2ccccc2)c2ccccc12	none
COc1ccc(-c2cc3nc(C)c(CCC(=O)Nc4cccc(C(F)(F)F)c4)c(C)n3n2)c(OC)c1	TRHR PAM 32
Fc1ccc(Nc2nc3nonc3nc2Nc2cccc(C(F)(F)F)c2)cc1	D1 antag -37
CSCCC(NC(=O)c1ccccc1)C(=O)OCC(=O)c1ccc[nH]1 (stereo unspecified)	none
OCCn1c(-c2ccc(F)cc2)csc1=Nc1ccccc1	D1 antag -31
CC(=O)Nc1ccc(S(=O)(=O)Nc2ccccc2N2CCOCC2)cc1	TRHR PAM 34
O=C(CCC(=O)c1ccccc1)Nc1ccc(F)c(Cl)c1	none
CC1CCN(S(=O)(=O)c2ccc3c(c2)N(CC(=O)NCc2ccccc2Cl)C(=O)CS3)CC1	none
Cc1ccc(CNC(=O)CCCn2c(=O)[nH]c3ccc(Br)cc3c2=O)cc1	none
Clc1cccc(-c2ccc(/C=N/n3cnnc3)o2)c1	D1 antag -33
CC(C)(C)c1ccc(C(=O)NCCOc2ccccc2)cc1	D1 antag -31
COc1cc(OC)c(NS(=O)(=O)c2c(C(=O)N3CCCCCC3)c(C)n(C)c2C)cc1Cl	none
COc1ccc(NC(=S)N2CCC(Cc3ccccc3)CC2)cc1OC	D1 antag -53
CC(=O)Nc1ccc(/C=C(\C#N)C(=O)NCc2ccccc2)cc1	none
CCc1cc2c(=O)n(Cc3ccco3)c(SCC(=O)N(C)C3CCS(=O)(=O)C3)nc2s1 (stereo unspecified)	D1 antag -36
Cc1ccc(SCCC(=O)Nc2ccc(Br)c(C)c2)cc1	D1 antag -33
Cc1cccc(-c2nn3c(=O)cc(CN4CCN(C(=O)c5ccccc5Br)CC4)nc3s2)c1	D1 antag -33.8
O=C(/C=C/c1ccco1)Nc1ccc(-c2nc3ccccc3[nH]2)cc1	none
CCc1ccc(S(=O)(=O)c2nnn3c2nc(N2CCOCC2)c2sccc23)cc1	none
C=CCC1NS(=O)(=O)OC(CCCC)C1O (stereo unspecified)	TRHR PAM 33.6
COc1ccccc1C(=O)N/N=C/C(C)=C/c1ccccc1	D1 antag -64
COc1ccc(NC(=O)CSc2nnc(-c3ccncc3)n2-c2ccccc2)cc1	none
CN(C)CCCNS(=O)(=O)c1cc(Cl)ccc1Cl	none
CCOC(=O)c1ccc(NC(=O)c2c(NCc3cc(OC)ccc3OC)sc3c2CCC3)cc1	none
Cc1ccc2c(CC(=O)Nc3ccc(S(=O)(=O)N4CCCC(C)C4)cc3)coc2c1 (stereo unspecified)	none
O=S(=O)(Nc1ccc(-c2ccc(N3CCCC3)nn2)cc1)c1cccc(C(F)(F)F)c1	none
CCOc1ccc(/C=C/c2nc(C#N)c(Nc3ccc(OCC)cc3)o2)cc1	none
O=C(CN1C(=O)COc2ccc(S(=O)(=O)N3CCOCC3)cc21)NCc1ccc(F)cc1	none
CCN1C(=O)c2ccccc2Sc2ccc(NC(=O)c3ccc(C)c(F)c3)cc21	D1 antag -72
CCn1cnnc1SCC(=O)NCC1COc2ccccc2O1 (stereo unspecified)	none
COc1ccc(CCN(C)CC(O)COc2c(C)ccc(C)c2C)cc1OC (stereo unspecified)	D1 ag 33.7
COc1ccc(N2CCN(C(=O)c3cc4c(s3)CCCCC4)CC2)cc1	D1 antag -57.3
C=CCn1c(=O)[nH]c2nc3cc(N=CN(C)C)c(C)cc3nc2c1=O	TRHR ag 42.7, D1 ag 56.7
Cc1ccccc1-n1nnnc1SC(C)C(=O)Nc1ccc(N2CCN(C)CC2)cc1 (stereo unspecified)	D1 antag -68
CC1CCCN(CC(O)COc2ccc(Cl)cc2)C1 (stereo unspecified)	none
COc1ccc(C2C=C(c3ccc(F)cc3)Nc3nc(-c4ccc(Cl)cc4)nn32)cc1 (stereo unspecified)	D1 ag 38
O=C(Nc1cccnc1)c1ccc(-c2ccccc2)cc1	D1 antag -30
CCOc1ccc2nc(N3CCCC(C(=O)Nc4ccc(OC)c(Cl)c4)C3)sc2c1 (stereo unspecified)	none
O=S(=O)(c1ccc2c(c1)OCCO2)N1CCN(S(=O)(=O)c2cc(F)c(Br)cc2F)CC1	none
Cc1cc(C)c2c(CC(=O)N(Cc3ccc(Cl)cc3)Cc3ccco3)coc2c1	D1 ag 38
CCN(CC)C(=O)CSc1nc(-c2ccco2)cc(C(F)(F)F)c1C#N	none
CCCCNC(=O)CN1CCN(c2ncc(NC(=O)c3ccc(Cl)cc3)cc2C(=O)O)CC1	none
O=C1/C(=C/c2cccc([N+](=O)[O-])c2)Oc2cc(O)ccc21	none
Cc1cc(C)c(C(=O)COC(=O)Cn2c(C)csc2=O)cc1C	D1 antag -36.1
Cc1ccccc1-n1nnnc1SCC(=O)Nc1ccc(N2CCN(C)CC2)cc1	D1 antag -77
CC1CCN(CCCCOc2ccc([N+](=O)[O-])cc2)CC1	D1 antag -44
CN(C)S(=O)(=O)Nc1ccc(-c2cn3ccsc3n2)cc1	none
COc1cccc(CNC(=O)C2CCC(CNS(=O)(=O)c3cccc4nsnc34)CC2)c1 (stereo unspecified)	D1 antag -41
CC(C)c1nn2c(=O)cc(COC(=O)c3ccccc3NC(=O)C3CCCCC3)nc2s1	none
Cc1ccc(C)c(N2CCN(C(=O)c3cc(S(=O)(=O)N4CCCC4)c[nH]3)CC2)c1	none
Cc1cc2c(cc1S(=O)(=O)Nc1cc(C(F)(F)F)cc(C(F)(F)F)c1)OCC(=O)N2	none
CCOC(=O)N1CCC(NC(=O)c2cc3c(-c4cccc(OC)c4)nn(C)c3s2)CC1	D1 antag -43
COc1ccccc1Cn1c(-c2ccccc2OC)nc2ccccc21	TRHR PAM 37.3
COc1ccc(Cl)cc1NC(=O)Cn1c(=O)n(Cc2ccco2)c(=O)c2cccnc21	none
O=[N+]([O-])c1ccc(O)c(/C=N/NC(=S)Nc2ccc(Cl)cc2Cl)c1	D1 antag -40
CCOC(=O)N1CCC(Nc2c(OCC)c(=O)c2=O)CC1	D1 antag -34
O=c1ccc2cc(S(=O)(=O)N3CCN(c4ccccc4F)CC3)ccc2[nH]1	D1 antag -34.4
CCCNc1nc(Nc2ccc(C)cc2)nc(N2CCCC2)n1	D1 antag -35
CCOC(=O)C1(CCc2ccccc2)CCN(Cc2ccc(OC)cc2)CC1	none
CCOc1ccc(-n2c(=O)c3sccc3n(CC(=O)NC3CCCCC3)c2=O)cc1	TRHR PAM 38.6

Bioassay records (PubChem BioAssay)
